Test results reported in PubChem BioAssay AID463173 (ICCB-Longwood Screening Facility, Harvard Medical School, 2010).
About 4,300 (8.3%) of roughly 52,000 compounds were called active. The list comes from a sample in which actives are over-represented; it also holds similar structures and randomly drawn compounds. Values without a mark were called inactive. Cut-off read from the data, not from the text of the source: active = survival mostly below about 52% (no sharp cut-off); inactive = mostly above about 56%.

system: DeltatarO mutant; assay: growth inhibition of S. aureus wild type versus tarO mutant, primary screen, teichoic acid synthesis inhibitors, RN4220, OD600 (AID 463173); conditions: OD600, 18 h, active compounds read low, screened at 18.75 µg/mL (by protocol)

SMILES | survival
CC1=C(c2ccc(C(C)C)cc2)S(=O)(=O)N=C1N1CCN(c2ccccc2F)CC1 | 85%
Cc1nc(N2CCOCC2)c2c(C(=O)N3CCN(c4cc(Cl)ccc4C)CC3)c(C)oc2n1 | 46% (active)
Cc1cc(C)n(-c2n[nH]c(=S)c3ccccc23)n1 | 81%
CC1(C)N([O-])C2=C(CCCC2)[N+]1=O | 83%
COc1ccc(CCNC(=O)c2c(O)nc3c(C)cccn3c2=O)cc1OC | 91%
CCOC(=O)c1cc2c(=O)n3ccccc3nc2n(Cc2ccco2)c1=NC(=O)c1ccc(C(C)(C)C)cc1 | 36% (active)
Cc1ccc(NC(=O)CSc2nc3ccc(NC(=O)CCc4ccccc4)cc3s2)cc1 | 90%
Cc1ccc(CCNC(=O)c2ccc3c(c2)N(Cc2ccc(F)cc2)CCS3)cc1 | 71%
Cc1cccc(CCNC(=O)c2nn(C)c3c2CSc2ccccc2-3)c1 | 77%
Cc1cccc(C(=O)Nc2ccc(N3CCC(N4CCCCC4)CC3)c(C(=O)O)c2)c1 | 100%
COC(=O)c1ccccc1NS(=O)(=O)c1cc2c3c(c1)CC(=O)N3CCC2 | 46% (active)
COC(=O)c1sc(-c2ccccc2)cc1NC(=O)c1cccc(F)c1 | 94%
O=c1n(Cc2cccc(C(F)(F)F)c2)c2ccccc2c2nc(-c3ccccc3)nn12 | 80%
COc1ccc(Nc2cc(C)c3cc(NC(=O)COc4cccc(C)c4)ccc3n2)cc1 | 102%
CCc1ccc(NC(=O)C2CCCN(S(=O)(=O)c3c(C)noc3/C=C/N(C)C)C2)cc1 (stereo unspecified) | 42% (active)
CCOc1cc(C(=O)N2CCC(c3ccncc3)CC2)cc(OCC)c1OCC | 17% (active)

SMILES | survival
CCOc1ccc(NS(=O)(=O)c2ccc3[nH]cc(C(=O)N4CCCC4)c(=O)c3c2)cc1 | 85%
Cc1ccccc1Cn1cc(S(=O)(=O)c2ccc(F)cc2)c(=O)c2cc3c(cc21)OCO3 | 68%
CC1CCCN(CCCNC(=O)c2ccc3c(c2)N(Cc2ccc(Cl)cc2)C(=O)c2ccccc2S3(=O)=O)C1 (stereo unspecified) | 145%
O=C(c1ccc2c(c1)OCO2)c1cn(Cc2ccc(Cl)cc2)c2ccc(F)cc2c1=O | 55% (active)
O=C(O)CCCN1CCCC1=O | 81%
COc1ccc(-c2nc(C)c(CCNC(=O)C(=O)Nc3ccccc3F)s2)cc1 | 115%
Cc1cc(C)c(NC(=O)Cn2nnc(C(=O)Nc3ccc(F)cc3F)c2N)c(C)c1 | 81%
Cc1cc2cc(CCNS(=O)(=O)c3ccc(Br)cc3)c(=O)[nH]c2cc1C | 48%
O=C(CSc1nnc(-c2cccs2)o1)N1c2ccccc2CCc2ccccc21 | 70%
Cc1ccc(NC(=O)c2ccc3c(O)c(S(=O)(=O)c4ccccc4)c(=O)[nH]c3c2)cc1Cl | 78%
COc1ccc(Cl)cc1NC(=O)c1ccc(CN2C(=O)CCn3nc(C)cc32)cc1 | 66%
COc1ccc(C2c3cc(OC)c(OC)cc3CC(=O)N2c2ccc(C)c(F)c2)cc1 (stereo unspecified) | 79%
Cc1ccc(S(=O)(=O)N(C#N)c2nc(C)cc(C)n2)cc1 | 71%
Cc1cc(C)cc(NC(=O)Cn2c(C(F)(F)F)nc3ccccc32)c1 | 67% (active)
Cc1c(CNCc2ccc(Cl)cc2)c(C(=O)O)c(C)n1Cc1ccc(F)cc1 | 77%
